Where “and” joins values, the source holds several entries; their conditions need not be identical. Equal entries are not always repeated. Records with an inconclusive call do not appear. A structure can be active in one record and inactive in another. Calls of active or inactive are those of the source. Unless noted, calls follow the shape of the dose curve; as a rule, active = well fitted curve in the direction sought with a large enough effect in the repeat runs; inconclusive = weak or mixed curves; inactive = no such curve, though single readings can be large; an effect the other way counts as inactive or inconclusive.

Experiment [1] is described as follows: qHTS assay to identify small molecule antagonists of the peroxisome proliferator-activated receptor delta (PPARd) signaling pathway - cell viability counter screen (AID 743213). Also: nearly all actives have a fitted effect of over 50% in size. Also: potency is read from the fitted curve at half-maximal effect. In a few lines: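 HEK293H PPARd UAS-bla cells, 5 h pre-incubation, compound + L165041 300 nM final, 17 h 37 C; B/G FRET substrate 2 h RT; then CellTiter-Glo 30 min RT, luminescence.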

For experiment [2], the target named is Peroxisome proliferator-activated receptor delta (Homo sapiens) (UniProt Q03181). The experiment in a line: qHTS assay to identify small molecule antagonists of the peroxisome proliferator-activated receptor delta (PPARd) signaling pathway (AID 743215; active = well fitted inhibition curve with a large enough effect in the signal ratio in the repeat runs, not every such curve was filed as active; the % refers to the signal ratio;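 also: cells stimulated with agonist L165041 at 300 nM final during compound exposure; series mostly up to about 62 µM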). In a few lines: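 Read-out is beta-lactamase FRET fluorescence, measured 2 h after substrate addition at room temperature. Beforehand, UAS-bla HEK293H cells carrying the PPARd reporter were exposed to compounds with L165041 at 300 nM final for 17 h at 37 C.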
A general note: Quantitative high-throughput screening tests each substance at several concentrations.

In experiment [3] the target is Bile acid receptor (Homo sapiens) (UniProt Q96RI1). Put plainly: qHTS assay to identify small molecule antagonists of the farnesoid-X-receptor (FXR) signaling pathway (AID 743217; active = well fitted inhibition curve with a large enough effect in the signal ratio in the repeat runs, not every such curve was filed as active; the % refers to the signal ratio). Summed up: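 HEK 293T FXR-UAS-bla, 5000 cells/well; compound + CDCA 50 uM final; 16 h, 37 °C; B/G FRET substrate 2 h RT; fluorescence.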
For experiment [4] the target is unchanged. Put plainly: qHTS assay to identify small molecule agonists of the farnesoid-X-receptor (FXR) signaling pathway (AID 743220; active = well fitted activation curve with a large enough effect in the signal ratio in the repeat runs, not every such curve was filed as active; the % refers to the signal ratio). Summed up: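 Beta-lactamase reporter under UAS control in GeneBLAzer FXR HEK 293T cells (5000/well) measured with LiveBLAzer FRET substrate after 2 h at room temperature. Compound exposure lasted 16 h at 37C.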
Experiment [5] in a line: qHTS assay to identify small molecule antagonists of the farnesoid-X-receptor (FXR) signaling pathway - cell viability counter screen (AID 743221; active = well fitted cell-killing curve with a large enough effect in the repeat runs, not every such curve was filed as active; also: nearly all actives have a fitted effect of over 50% in size). Summed up: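 Multiplexed counter screen: viability of FXR-bla HEK 293T cells under agonist stimulation by chenodeoxycholic acid (50 uM, final) and test compound for 16 h at 37 C, measured by CellTiter-Glo luminescence in the reporter wells.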

The target of experiment [6] is Vitamin D3 receptor (Homo sapiens) (UniProt P11473). Put plainly: qHTS assay to identify small molecule antagonists of the vitamin D receptor (VDR) signaling pathway (AID 743223; active = well fitted inhibition curve with a large enough effect in the signal ratio in the repeat runs, not every such curve was filed as active; the % refers to the signal ratio). In a few lines:
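Cells carrying a VDR-driven beta-lactamase reporter (VDR-bla) were co-treated with compound and 3 nM final 1alpha,25-dihydroxyvitamin D3 for 16 h at 37C; reporter activity was measured as FRET substrate fluorescence after 2 h at room temperature.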

Experiment [7] in a line: qHTS assay to identify small molecule agonists of the vitamin D receptor (VDR) signaling pathway - cell viability counter screen (AID 743224). Also: nearly all actives have a fitted effect of over 50% in size. Also: potency is read from the fitted curve at half-maximal effect. Summed up: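 Luminescence from CellTiter-Glo, read after 30 min at room temperature, reports viability of VDR-bla cells treated with compounds for 16 h at 37C in the wells used for the beta-lactamase FRET read.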
A short description of experiment [8]: qHTS assay to identify small molecule antagonists of the vitamin D receptor (VDR) signaling pathway - cell viability counter screen (AID 743225). Also: nearly all actives have a fitted effect of over 50% in size. Summed up:
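HEK293T VDR-bla; cpd + 1a,25-(OH)2D3 3 nM final, 16 h 37C/5% CO2; B/G FRET substrate 2 h RT; then CellTiter-Glo 30 min RT, luminescence.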

Experiment [9] in a line: qHTS assay to identify small molecule agonists of the NFkB signaling pathway - cell viability counter screen (AID 1159515; calls by dose curve; also: series mostly up to about 61 µM; nearly all actives have a fitted effect of over 55% in size). Summed up: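 Luminescence from CellTiter-Glo (30 min, room temperature) gives viability, measured in the same wells as the beta-lactamase reporter read. Cells were NFkB-bla ME-180, 2,000 per well, treated 5 hr with compounds.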
Experiment [10] in a line: qHTS assay to identify small molecule agonists of the endoplasmic reticulum stress response signaling pathway (AID 1159516; active = well fitted activation curve with a large enough effect in the signal ratio in the repeat runs, not every such curve was filed as active; the % refers to the signal ratio). In a few lines:
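Read-out is beta-lactamase cleavage of a FRET substrate (405 nm excitation; 460 and 530 nm emissions) in ESRE-bla HeLa cells after a 5 hr compound exposure at 37 C. Substrate incubation ran 2 hr at room temperature.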

Experiment [11] in a line: qHTS assay to identify small molecule agonists of the endoplasmic reticulum stress response signaling pathway - cell viability counter screen (AID 1159517; calls by dose curve). In a few lines:
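ESRE-bla HeLa cells, 1,500 per well, seeded overnight then treated with compounds for 5 hr at 37 C. After the beta-lactamase read, viability in the same wells is measured by CellTiter-Glo luminescence after 30 min at room temperature.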

The nature of experiment [12]: qHTS assay to identify small molecule antagonists of the retinoid-related orphan receptor gamma (ROR-gamma) signaling pathway - cell viability counter screen (AID 1159520). Also: nearly all actives have a fitted effect of over 50% in size. Summed up:
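Tet-on ROR gamma CHO cells were given compounds for 2 hr, then doxycycline hyclate at 1 uM final, and incubated 16 hr at 37 C. Viability was measured as ATP content by CellTiter-Glo luminescence.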

For experiment [13], the target named is Nuclear receptor ROR-gamma (Homo sapiens) (UniProt P51449). Put plainly: qHTS assay to identify small molecule antagonists of the retinoid-related orphan receptor gamma (ROR-gamma) signaling pathway (AID 1159521; also: nearly all actives have a fitted effect of over 50% in size; also: potency is read from the fitted curve at half-maximal effect). Summed up: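 Cells were plated, rested 4 h at 37 C, exposed to compounds for 2 h, then given 1 uM final doxycycline hyclate to induce RORγ expression. After 16 h, ONE-Glo luminescence from the ROR response element reporter was measured.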

Experiment [14] in a line: qHTS assay to identify small molecule agonists of the AP-1 signaling pathway - cell viability counter screen (AID 1159525; calls by dose curve; also: nearly all actives have a fitted effect of over 55% in size). Summed up:
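AP-1-bla ME-180 cells in Opti-MEM with 0.5% dialyzed FBS, compound exposure 5 h at 37 C in 15-point titration. Viability read in the same wells as ATP content by CellTiter-Glo luminescence, normalised to tetra-n-octylammonium bromide and DMSO controls.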

Experiment [15] is described as follows: qHTS assay to identify small molecule agonists of the AP-1 signaling pathway (AID 1159526; calls by dose curve).
The target in experiment [16] is Retinoic acid receptor RXR-alpha (Homo sapiens) (UniProt P19793). The experiment in a line: qHTS assay to identify small molecule agonists of the RXR signaling pathway (AID 1159527; calls by dose curve; also: nearly all actives have a fitted effect of over 35% in size; also: potency is read from the fitted curve at half-maximal effect). In a few lines: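 Cells plated at 2,000/well, rested 5 hr at 37 C, pin-dosed with DMSO compound solutions, incubated 16 hr, then loaded with B/G FRET substrate for 2 hr at RT before dual-emission fluorescence reading.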

The nature of experiment [17]: qHTS assay to identify small molecule agonists of the RXR signaling pathway - cell viability counter screen (AID 1159529). Also: nearly all actives have a fitted effect of over 50% in size. Also: potency is read from the fitted curve at half-maximal effect. In a few lines:
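Steps: seed RXR-alpha-UAS-bla HEK 293T cells in assay medium containing 2% charcoal-stripped FBS; incubate 5 hr; add compounds in DMSO; incubate 16 hr at 37 C; after the bla read, add CellTiter-Glo and read luminescence at 30 min.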

Experiment [18] is described as follows: qHTS assay to identify small molecule antagonists of the retinoid acid receptor (RAR) signaling pathway - cell viability counter screen (AID 1159551). Also: nearly all actives have a fitted effect of over 35% in size. In a few lines:
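Luminescent ATP quantitation (CellTiter-Glo) gave cell viability in C3RL4 cells exposed to test chemicals for 6 h at 37 C alongside 1 uM final retinol.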

The nature of experiment [19]: qHTS assay to identify small molecule antagonists of the retinoic acid receptor (RAR) signaling pathway (AID 1159552; also: nearly all actives have a fitted effect of over 50% in size; also: potency is read from the fitted curve at half-maximal effect). In a few lines:
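Retinol at 1 uM final stimulated RARE-luciferase expression in C3RL4 cells exposed to test compounds for 6 hr at 37 C. Reduced luminescence, read 30 min after detection reagent, indicated pathway antagonism.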

Sequence of Retinoic acid receptor RXR-alpha (Homo sapiens) (P19793 whole entry, looked up): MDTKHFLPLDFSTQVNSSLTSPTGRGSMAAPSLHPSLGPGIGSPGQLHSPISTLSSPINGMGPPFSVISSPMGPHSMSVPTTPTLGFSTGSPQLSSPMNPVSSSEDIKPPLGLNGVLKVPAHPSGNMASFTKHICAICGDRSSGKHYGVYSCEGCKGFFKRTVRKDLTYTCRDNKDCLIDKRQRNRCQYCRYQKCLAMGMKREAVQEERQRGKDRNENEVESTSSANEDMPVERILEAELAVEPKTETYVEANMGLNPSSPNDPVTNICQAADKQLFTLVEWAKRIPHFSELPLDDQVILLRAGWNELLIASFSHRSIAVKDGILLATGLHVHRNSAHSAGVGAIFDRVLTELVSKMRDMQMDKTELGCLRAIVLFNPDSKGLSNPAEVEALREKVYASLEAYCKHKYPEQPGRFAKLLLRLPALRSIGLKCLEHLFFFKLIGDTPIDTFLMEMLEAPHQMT
Sequence of Vitamin D3 receptor (Homo sapiens) (P11473 whole entry, looked up): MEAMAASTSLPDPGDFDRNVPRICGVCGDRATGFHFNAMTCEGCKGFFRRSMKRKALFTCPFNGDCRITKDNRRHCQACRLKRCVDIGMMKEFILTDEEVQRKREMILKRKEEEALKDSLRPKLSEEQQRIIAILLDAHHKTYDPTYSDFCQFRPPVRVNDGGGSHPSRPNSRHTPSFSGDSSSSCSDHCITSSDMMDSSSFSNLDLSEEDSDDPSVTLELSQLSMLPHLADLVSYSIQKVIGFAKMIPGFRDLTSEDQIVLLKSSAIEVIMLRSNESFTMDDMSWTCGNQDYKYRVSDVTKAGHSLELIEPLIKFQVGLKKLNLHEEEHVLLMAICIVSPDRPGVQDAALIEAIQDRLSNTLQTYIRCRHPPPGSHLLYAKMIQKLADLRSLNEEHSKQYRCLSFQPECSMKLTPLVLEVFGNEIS
Sequence of Bile acid receptor (Homo sapiens) (Q96RI1 whole entry, looked up): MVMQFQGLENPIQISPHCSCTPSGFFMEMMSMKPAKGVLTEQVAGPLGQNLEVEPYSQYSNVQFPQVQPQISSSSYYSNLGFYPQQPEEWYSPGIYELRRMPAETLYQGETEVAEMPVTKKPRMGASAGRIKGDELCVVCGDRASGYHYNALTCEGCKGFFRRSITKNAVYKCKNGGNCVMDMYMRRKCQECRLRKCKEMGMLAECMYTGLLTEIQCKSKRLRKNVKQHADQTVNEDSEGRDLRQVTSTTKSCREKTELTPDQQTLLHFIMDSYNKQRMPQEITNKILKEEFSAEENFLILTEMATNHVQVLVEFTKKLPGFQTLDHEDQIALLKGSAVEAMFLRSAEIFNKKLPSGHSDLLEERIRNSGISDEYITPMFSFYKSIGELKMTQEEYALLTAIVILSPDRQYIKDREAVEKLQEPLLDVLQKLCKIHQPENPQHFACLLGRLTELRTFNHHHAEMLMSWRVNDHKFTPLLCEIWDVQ
Sequence of Peroxisome proliferator-activated receptor delta (Homo sapiens) (Q03181 whole entry, looked up): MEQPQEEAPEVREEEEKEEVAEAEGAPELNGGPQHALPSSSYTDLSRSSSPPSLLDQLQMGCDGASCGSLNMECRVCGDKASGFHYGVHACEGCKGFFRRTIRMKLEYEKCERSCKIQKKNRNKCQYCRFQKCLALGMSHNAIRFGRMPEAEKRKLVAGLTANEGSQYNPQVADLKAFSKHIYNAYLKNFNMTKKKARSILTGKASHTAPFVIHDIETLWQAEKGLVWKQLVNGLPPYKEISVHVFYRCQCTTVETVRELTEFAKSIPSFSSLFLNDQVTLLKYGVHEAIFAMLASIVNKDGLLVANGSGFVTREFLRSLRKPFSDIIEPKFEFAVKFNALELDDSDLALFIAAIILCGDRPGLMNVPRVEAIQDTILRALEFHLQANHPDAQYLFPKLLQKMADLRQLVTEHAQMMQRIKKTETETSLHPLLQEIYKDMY

`C[N+](C)(C)Cc1ccccc1`: the Potency entry in [1], in [3], in [5], in experiment [6], in experiment [7] and in [8] was “inactive” throughout. In addition, the Potency entry in experiment [9], in experiment [11], in [12], in experiment [13], in experiment [14] and in experiment [15] was “inactive” in each case. Besides, the Potency result in experiment [16], in experiment [17] and in experiment [18] was “inactive” in each case. Moreover, the result in experiment [2], in experiment [4] and in experiment [10] was inactive.
On to `CC(Cl)(Cl)C(=O)O`, for which the Potency entry in experiment [1], in experiment [5], in experiment [6], in experiment [7], in [8] and in experiment [9] was “inactive” throughout. Also, the Potency result in experiment [11], in experiment [12], in experiment [13], in experiment [15], in experiment [16] and in experiment [17] was “inactive” in each case. The Potency result in experiment [18] was “inactive”. Besides, the result in experiment [2] and in experiment [10] was inactive.
As for `CCCC[N+]1(C)CCCCC1`, the Potency entry in [1], in experiment [5], in experiment [6], in [7], in experiment [8] and in experiment [9] was “inactive” in each case. Besides, the Potency result in [11], in experiment [12], in experiment [13], in experiment [14], in experiment [15] and in experiment [16] was “inactive” each time. Moreover, the Potency result in experiment [17] and in experiment [18] was “inactive” each time. Moreover, the result in experiment [10] was inactive.
With `CCNc1nc(Cl)nc(NCC)n1`, the Potency entry in [1], in [3], in experiment [5], in [6], in experiment [7] and in experiment [8] was “inactive” each time. The Potency entry in experiment [9], in experiment [11], in [12], in experiment [14], in experiment [15] and in [17] was “inactive” each time. Besides, the Potency entry in experiment [18] and in [19] was “inactive” throughout. Further, the call in [4] and in experiment [10] was inactive. The Potency is 48.8 µM (active) and inactive in experiment [13]; “inactive and 12.2 µM (active)” in experiment [16].
On to `Cc1cc(Cl)ccc1N`, for which the Potency result in [1], in [5], in [7], in experiment [8], in [9] and in experiment [11] was “inactive” in each case. Also, the Potency result in [12], in experiment [13], in experiment [14], in experiment [15], in [16] and in experiment [17] was “inactive” throughout. Besides, the Potency result in [18] and in experiment [19] was “inactive” throughout. The outcome in experiment [2] and in [10] was inactive.
As to `CCCCCC[n+]1ccccc1`, the Potency was 55.5 µM (active) and inactive in experiment [1]; 39.3 µM (active) and 49.3 µM (active) and inactive in experiment [7]; 55.5 µM (active) and 49.3 µM (active) and inactive in experiment [17]. The Potency entry in [5], in experiment [8], in experiment [9], in [11], in experiment [12] and in [13] was “inactive” in each case. Moreover, the Potency entry in [14], in experiment [15], in experiment [16] and in [18] was “inactive” in each case. Moreover, the compound was classed as inactive in experiment [10].
For `C[C@]12CCC(=O)C=C1CC[C@@H]1[C@@H]2CC[C@]2(C)C(=O)CC[C@@H]12`, the Potency entry in [1], in experiment [3], in [5], in experiment [7], in [8] and in [9] was “inactive” each time. Also, the Potency result in experiment [11], in [12], in experiment [15], in [16], in experiment [17] and in experiment [18] was “inactive” each time. The outcome in experiment [4] and in experiment [10] was inactive. For the same compound, the Potency in experiment [13] was 23.9 µM (active) and inactive; in [19], 47.7 µM (active) and inactive.
With `CCC[N+]1(C)CCCC1`, the Potency result in [1], in experiment [5], in experiment [7], in experiment [8], in experiment [9] and in experiment [11] was “inactive” each time. Moreover, the Potency result in [12], in experiment [13], in experiment [14], in experiment [15], in experiment [16] and in [17] was “inactive” each time. Moreover, the Potency result in [18] is “inactive”. Besides, the compound was classed as inactive in [2] and in [10].

The record behind these values is PubChem BioAssay (Tox21).
